The list is not random: actives were taken first. Their share in the collection is about 0.9%.
PPARg SRC-3 ag: PPARgamma-driven SRC-3 recruitment agonism; biochemical PPARgamma/SRC-3 coactivator recruitment assay; AID 731; activation, % at 8 µM; hit rate 0.26% among 200,000; in the data active means activation above about 23%;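 further: 0% = DMSO and 100% = reference agonist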
Target sequence (P37231 whole entry, looked up): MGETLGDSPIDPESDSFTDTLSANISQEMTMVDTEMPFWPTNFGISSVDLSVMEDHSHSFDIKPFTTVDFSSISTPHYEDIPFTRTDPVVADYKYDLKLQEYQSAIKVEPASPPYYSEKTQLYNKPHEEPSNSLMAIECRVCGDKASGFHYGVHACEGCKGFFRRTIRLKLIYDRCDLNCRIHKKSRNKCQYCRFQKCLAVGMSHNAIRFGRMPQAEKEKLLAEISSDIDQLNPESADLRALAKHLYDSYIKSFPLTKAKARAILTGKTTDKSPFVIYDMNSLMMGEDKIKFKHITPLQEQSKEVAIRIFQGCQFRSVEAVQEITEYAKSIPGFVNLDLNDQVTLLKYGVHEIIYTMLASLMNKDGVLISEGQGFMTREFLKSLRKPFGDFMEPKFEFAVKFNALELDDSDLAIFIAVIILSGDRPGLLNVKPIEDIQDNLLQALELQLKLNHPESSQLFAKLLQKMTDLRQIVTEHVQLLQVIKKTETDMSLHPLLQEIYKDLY
SRC2 TRFRET art: TR-FRET artefact, counter-screen to PPARgamma/SRC-2 agonist assay; hits give high values; TR-FRET ratio at 8 µM; hit rate 0.4% among 200,000; AID 1049
SRC1 TRFRET art: TR-FRET artefact, counter-screen to PPARgamma/SRC-1 agonist assay; TR-FRET detection artefact counter-screen, emission ratio; hits give high values; hit rate 0.34% among 99,000; TR-FRET ratio at 8 µM; in the data active means TR-FRET ratio above about 2300
PPARg SRC-2 ag: PPARgamma-driven SRC-2 recruitment agonism | activation, % at 8 µM | PPARgamma LBD-SRC-2 recruitment, biochemical | hit rate 0.34% among 200,000; in the data active means activation above about 22%;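 further: 0% = vehicle and 100% = reference agonist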
SRC3 TRFRET art: TR-FRET artefact, counter-screen to PPARgamma/SRC-3 agonist assay; PPARgamma/SRC-3 format; hits give high values; hit rate 0.39% among 99,000; TR-FRET ratio at 8 µM
PPARg SRC1 recr: PPARgamma-driven SRC-1 recruitment agonism | PPARgamma-SRC-1 coactivator recruitment biochemical assay | activation, % at 8 µM | hit rate 0.41% among 200,000 | P37231; in the data active means activation above about 19%;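 further: 0% = DMSO and 100% = reference agonist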
The depositor's hits bear a star; / = no result shown; + = active, no number. Unless noted, no stated cut-off is given here; in the data, active means TR-FRET ratio above about 2000; inactive means the rest.

SMILES | PPARg SRC-3 ag | SRC2 TRFRET art | SRC1 TRFRET art | PPARg SRC-2 ag | SRC3 TRFRET art | PPARg SRC1 recr
Cc1sc2nc3c(SC(C)C(=O)O)cc(C(=O)c4ccccc4O)cn3c(=O)c2c1C (stereo unspecified) | 33* | 1417 | 1751 | -9 | 1694 | 4
C=CCn1c(COc2cccc3cccnc23)nnc1SCC(=O)O | -11 | 1340 | / | -6 | / | -5
Cc1[nH]c2ccccc2c1C(=O)C(=O)NCCOc1ccccc1 | 2 | 1907 | 2149 | 24* | 1657 | 3
CC1CCCCN1C(=O)Nc1cccc(C(F)(F)F)c1 (stereo unspecified) | 6 | 1781 | 2319* | 5 | 1831 | 13
Cc1ccc(S(=O)(=O)N2CCCN(S(=O)(=O)c3ccc4c(c3)OCCO4)CC2)cc1 | -10 | 1679 | / | 5 | / | 7
O=S(=O)(c1ccc(F)cc1)N1CCN(C(=S)NCc2ccccc2)CC1 | 0 | 1737 | 1962 | 4 | 1632 | 6
Cn1c(=O)c2c(ncn2CCNC2=NCCCCC2)n(C)c1=O | -1 | 1522 | 1841 | 38* | 1640 | -1
CC1CCCCN1C(=O)Cc1ccc(F)cc1 (stereo unspecified) | -11 | 1332 | / | -4 | / | -4
Cc1cnc(NC(=O)c2ccncc2)s1 | -2 | 1181 | 1821 | -2 | 1433 | -5
CCN(CC)c1ncnc2c1cnn2C | 13 | 1674 | / | 5 | / | 3
OC(C#CCN1CCCC1)(c1ccccc1)c1cccc(F)c1 (stereo unspecified) | 7 | 1613 | 1858 | 26* | 1768 | 1
COCCn1c(=NC(=O)c2cc(-c3cccs3)nc3ccccc23)sc2cc(S(N)(=O)=O)ccc21 | 1 | 1698 | 1979 | 3 | 1939 | 5
Cc1ccc(S(=O)(=O)N/N=C\c2ccc3c(c2)OCO3)cc1 | 7 | 1503 | / | 7 | / | 5
NC(=O)SCC(=O)Nc1ccc(Cl)cc1 | 10 | 1763 | / | -1 | / | 4
COc1ccc(C(C(=O)NC2CCCC2)N(CCN2CCOCC2)C(=O)c2ccc(OC)c(OC)c2)cc1 (stereo unspecified) | 15 | 1825 | / | 14 | / | 4
CC(=O)NC1=NC(=O)/C(=C/c2cc(C)n(-c3ccc(NC(C)=O)cc3)c2C)S1 | 24* | 1615 | 1777 | 5 | 2601* | 3
C=COC(=O)CSc1nc(-c2cccs2)ccc1C#N | 9 | 2052* | / | 19 | / | 17
CC1CCN(S(=O)(=O)c2ccc(C(=O)Nc3sccc3C(N)=O)cc2)CC1 | -1 | 1507 | / | -2 | / | 29*
Cc1ccc(-c2[nH]c(=S)[nH]c(=O)c2C#N)cc1 | 18 | 2179* | 2571* | -4 | 2293* | -18
CCOC(=O)Cn1c(=NC(=O)c2sc3ccccc3c2Cl)sc2cc(S(N)(=O)=O)ccc21 | + | 1690 | 1761 | 5 | 5980* | 10
COc1ccc(C2C(C(C)=O)=C(O)C(=O)N2c2nccs2)cc1OC (stereo unspecified) | 1 | 1460 | 2238 | 5 | 1778 | 11
O=C(COc1ccc2ccccc2c1)NNC(=O)Cc1ccccc1 | 15 | 1727 | 2551* | 20 | 1802 | 65*
CCc1ccc2c(c1)cc(CN(C(=S)Nc1ccc(Cl)cc1)C1CC1)c1nnnn12 | 1 | 1566 | / | -4 | / | 48*
O=C(CSc1nc2ccccc2c(=O)n1-c1ccc(F)cc1)Nc1cc(S(=O)(=O)N2CCOCC2)ccc1Cl | 4 | 2011* | 2193 | 4 | 2000 | -1
Cc1ccc2nc(-c3ccc(NC(=S)NCCC(C)C)cc3)sc2c1 | 21 | 1682 | / | 41* | / | 14
SMILES | PPARg SRC-3 ag | SRC2 TRFRET art | SRC1 TRFRET art | PPARg SRC-2 ag | SRC3 TRFRET art | PPARg SRC1 recr
COc1ccccc1NC(=O)c1ccc(-n2cncn2)nc1 | -4 | 1534 | 1830 | 0 | 1488 | -5
Fc1ccc2nc(Nc3nc4cc5c(cc4s3)OCCO5)sc2c1 | 4 | 2038* | 2154 | 3 | 2582* | 8
NS(=O)(=O)c1ccc(NC(=S)NCc2ccc(Cl)cc2)cc1 | 30* | 1569 | / | 4 | / | -3
O=C(CSc1cn(Cc2ccccc2)c2ccccc12)Nc1nccs1 | -10 | 3013* | / | 1 | / | -2
O=C(Cc1cccs1)Nc1ccc(-c2nnc(-c3ccco3)o2)cc1 | -1 | 1464 | 1636 | 2 | 1376 | 1
COC(=O)CCCCCCCCC(O)CN1CCCCC1 (stereo unspecified) | -2 | 1423 | 1579 | -5 | 1575 | 0
CCOC(=O)/C(C#N)=C\N(C)C | 7 | 1498 | / | 8 | / | -4
Cc1ccc(/C([O-])=C(/C(=S)NCc2ccccc2)[n+]2cccc(CO)c2)cc1[N+](=O)[O-] | 6 | 1574 | 1767 | -1 | 1666 | 9
O=C(CN1CCCC(O)C1)N1c2ccccc2Sc2ccc(C(F)(F)F)cc21 (stereo unspecified) | 8 | 1597 | / | 3 | / | 10
Nc1nc(-c2ccc3c(c2)CCC(=O)N3)cs1 | 0 | 1457 | 1866 | -2 | 1476 | -2
Brc1ccc(C=Nc2ccc(Nc3ccccc3)cc2)s1 | 2 | 1648 | 1838 | 29* | 1732 | 9
CSc1cc(-c2ccc(Cl)cc2)[nH]c(=O)c1C#N | -2 | 1403 | 1498 | -5 | 1471 | 3
CSc1ccc(C(=O)C2CCCN(C(=O)c3cc4cc(F)ccc4[nH]3)C2)cc1 (stereo unspecified) | 2 | 2021* | 2545* | 9 | 2454* | 9
Cc1cc(=O)oc2c(C(=O)/C=C\c3cccs3)c(O)ccc12 | -3 | 1427 | 1766 | -1 | 1335 | 2
Cc1cc(-c2ccccc2)nc(SCC(=O)N2CCCC2)n1 | 3 | 1241 | 1787 | 6 | 1583 | 1
CSc1ccccc1NC(=O)Cn1c(-c2cscn2)nc2ccccc21 | 3 | 1477 | / | 1 | / | 24*
Cc1nc2ncccn2c1-c1csc(Nc2ccccc2)n1 | 2 | 1514 | 1937 | 5 | 1596 | 2
CCOC(=O)C1=NN(c2cccc(Cl)c2)C2=NC(C)=C(C(=O)OC)C(c3cccs3)N12 (stereo unspecified) | 5 | 1618 | / | 27* | / | 9
COc1ccc2[nH]c3c(N4CCN(Cc5ccc6c(c5)OCO6)CC4)ncnc3c2c1 | -5 | 1576 | / | -3 | / | 1
CCCc1nc2ccc(NC(=O)NCCC(=O)OCC)cc2c(=O)n1Cc1cccc(Cl)c1 | 0 | 1646 | / | 5 | / | 6
CC(=O)c1ccc(NC(=O)COC(=O)c2ccccc2Sc2ccccc2C#N)cc1 | 0 | 1691 | 1874 | 0 | 2465* | -3
CN(Cc1ccc(OC(F)F)cc1)Cc1nc2c(Br)cc(Br)cc2c(=O)[nH]1 | 7 | 1842 | 2212 | 10 | 2068* | 14
Cc1cc(N/N=C/c2ccc([N+](=O)[O-])o2)nc2ccccc12 | 9 | 1789 | 1831 | 10 | 2083* | 11
O=C(NCCCN1CCCC1)C1CCN(C(=O)c2cc3sccc3n2Cc2ccc(F)cc2)CC1 | -4 | 1419 | / | -9 | / | -2
CCC(CC)=NNc1cccc([N+](=O)[O-])c1 | 3 | 1548 | 2034 | 1 | 1941 | 1
C=CCOc1ccc(C2C(C(=O)c3cccs3)=C(O)C(=O)N2c2nnc(C)s2)cc1 (stereo unspecified) | 15 | 1771 | / | 17 | / | 11
CSc1cccc(NC(=O)CN2C(=O)c3ccccc3S2(=O)=O)c1 | 21 | 1521 | / | 22* | / | 0
Cc1nnc(SCC(=O)N2CCN(Cc3ccccc3)CC2)s1 | -6 | 1565 | / | 3 | / | 0

Screening data: PubChem, The Scripps Research Institute Molecular Screening Center
